# Experimental data: PubChem BioAssay (Tox21)
# Results filed as inconclusive are left out. Entries that show only a call come without a potency. The source made the active and inactive calls. Calls come from the whole dose curve.
# Experiment: qHTS assay for small molecules that induce genotoxicity in human embryonic kidney cells expressing luciferase-tagged ATAD5 - cell viability (AID 651634); note: nearly all actives have a fitted effect of over 25% in size
# Settings: HEK293T ATAD5-luc cells viability, CellTiter-Fluor, 15.5 h; series mostly up to 83.3 µM
# Text: National Center for Advancing Translational Sciences [NCATS]
# NIH Chemical Genomics Center [NCGC]
# U.S. Environmental Protection Agency [EPA]
# National Institutes of Environmental Health Sciences [NIEHS]
# National Toxicology Program [NTP]
# U.S. Food and Drug Administration [FDA]
# Enhanced Level of Genome Instability Gene 1 (ELG1; human ATAD5) protein levels increase in response to various types of DNA damage. Using a luciferase reporter-gene tagged with ElG1, a cell-based assay [developed by Kyungjae Myung, NHGRI, NIH] was used to measure the induction of ATAD5 in human embryonic kidney cells (HEK293T). So, increase in luciferase activity can be used to identify the compounds that cause genetic stress. In addition to genotoxicity, these cells were also used to test for cytotoxicity by measuring the protease activity within live cells.
# Tox21 Assay Protocol Summary:
# For cytotoxicity screening, 2,000 cells in 5 uL/well were dispensed into white, solid-bottom 1536-well plates using a Multidrop Combi (Thermo Scientific) dispenser. Following transfer of 23 nL compound or DMSO vehicle by a pin tool, the plates were incubated 15.5 hr at 37C and 5% CO2. 1 ul CellTiter-Fluor reagent (Promega, Madison, WI) was then added to each plate and following 30 min incubation at 37C, fluorescence intensity was quantified on a ViewLux CCD-based plate reader.
# Potency is the fitted concentration of half-maximal effect.
SMILES,Potency,"activity, negative = cytotoxicity"
Cc1ccc(N(CCO)CCO)cc1,inactive,–
Nc1nc2ccc(OC(F)(F)F)cc2s1,inactive,–
Cc1ccc(Cl)cc1N,inactive,–
Cc1ccccc1S(N)(=O)=O,inactive,–
COc1ccc(-c2cc(C(F)F)nn2-c2ccc(S(N)(=O)=O)cc2)cc1F,inactive,–
COc1ccc(-n2nc(C(F)F)cc2-c2ccc(S(C)=O)cc2)cc1 (stereo not given),inactive,–
CNc1c2c(nn1C)CCCC2,inactive,–
O=C(O)CCC(=O)c1ccc(-c2ccccc2)cc1,inactive,–
CCCCCC,inactive,–
O=P(O)(O)Oc1ccccc1,inactive,–
CCOC(=O)C(C)O (stereo not given),inactive,–
Cc1c(C2(c3cc(Br)c(O)c(Br)c3C)OS(=O)(=O)c3ccccc32)cc(Br)c(O)c1Br,8.38 µM (active),–
COC1CCC=CO1 (stereo not given),inactive,–
BrC(Br)C(Br)Br,inactive,–
O=c1[nH]c2cc(C(F)(F)F)c(N3CCOCC3)cc2n(CP(=O)(O)O)c1=O,inactive,–
CCO[Si](C)(CCCOCC1CO1)OCC (stereo not given),inactive,–
c1ccc(CCCc2ccncc2)cc1,inactive,–
CC1=CC[C@@]23C[C@@H]1C(C)(C)[C@@H]2CC[C@H]3C,inactive,–
CSSc1ccoc1C,inactive,–
CCc1ccc(C)cc1,inactive,–

SMILES,Potency,"activity, negative = cytotoxicity"
CC(C)C(=O)OCCOc1ccccc1,inactive,–
Nc1nc(-c2ccc([N+](=O)[O-])cc2)cs1,inactive,–
CCC(Cl)CC(Cl)C(Cl)C(Cl)C(Cl)C(C)Cl (stereo not given),–,13% [at 17.9 µM] (inactive)
Nc1ccn([C@H]2CS[C@@H](CO)O2)c(=O)n1,inactive,–
CCCCCCCC(=O)OCCCCCC,inactive,–
Cc1ccc(S(=O)(=O)NC(=O)NC2CCCCC2)cc1,inactive,–
CCN(CC)CCNC(=O)c1cc(Cl)c(N)cc1OC,inactive,–
CC(C)COC(=O)COc1cc(Cl)c(Cl)cc1Cl,inactive,–
c1ccc2sc(SSc3nc4ccccc4s3)nc2c1,inactive,–
Cc1cc([N+](=O)[O-])ccc1N,47.9 µM (active),–
CCN(CC)CCOC(=O)C(c1ccccc1)c1ccccc1,inactive,–
CC(C)(C)NCC(O)COc1cccc2c1C[C@H](O)[C@H](O)C2 (stereo not given in full),inactive,–
CCN(CC)CCOc1ccccc1C(=O)CCc1ccccc1,inactive,–
CC(C)(O)CCc1ccccc1,inactive,–
Cc1ccc2nc(N)[nH]c(=O)c2c1Sc1ccncc1,inactive,–
COc1cc(NC(C)CCCN)c2ncccc2c1 (stereo not given),inactive,–
Cc1c[nH]c2ccccc12,inactive,–
Cc1ccc2c(c1[N+](=O)[O-])C(=O)c1ccccc1C2=O,inactive,–
Cc1ccc(NC(=O)N(C)C)cc1NC(=O)N(C)C,inactive,–
COC(=O)CC(C(C)=O)C(=O)OC (stereo not given),inactive,–
